Hits are enriched below; roughly 0.44% of the tested compounds scored in any of these assays.
EPAC1 ag: EPAC1 (human) agonism; O95398; EPAC1 agonist qHTS, biochemical assay; response scale: 100% = response to 6.5 mM cAMP; Potency, µM (series often up to 154 µM), without a hit: top-dose activation, most hits filed as activators; 0.073% of 360,000 active; further: nearly all actives have a fitted effect of over 60% in size
Target sequence (O95398 whole entry, looked up): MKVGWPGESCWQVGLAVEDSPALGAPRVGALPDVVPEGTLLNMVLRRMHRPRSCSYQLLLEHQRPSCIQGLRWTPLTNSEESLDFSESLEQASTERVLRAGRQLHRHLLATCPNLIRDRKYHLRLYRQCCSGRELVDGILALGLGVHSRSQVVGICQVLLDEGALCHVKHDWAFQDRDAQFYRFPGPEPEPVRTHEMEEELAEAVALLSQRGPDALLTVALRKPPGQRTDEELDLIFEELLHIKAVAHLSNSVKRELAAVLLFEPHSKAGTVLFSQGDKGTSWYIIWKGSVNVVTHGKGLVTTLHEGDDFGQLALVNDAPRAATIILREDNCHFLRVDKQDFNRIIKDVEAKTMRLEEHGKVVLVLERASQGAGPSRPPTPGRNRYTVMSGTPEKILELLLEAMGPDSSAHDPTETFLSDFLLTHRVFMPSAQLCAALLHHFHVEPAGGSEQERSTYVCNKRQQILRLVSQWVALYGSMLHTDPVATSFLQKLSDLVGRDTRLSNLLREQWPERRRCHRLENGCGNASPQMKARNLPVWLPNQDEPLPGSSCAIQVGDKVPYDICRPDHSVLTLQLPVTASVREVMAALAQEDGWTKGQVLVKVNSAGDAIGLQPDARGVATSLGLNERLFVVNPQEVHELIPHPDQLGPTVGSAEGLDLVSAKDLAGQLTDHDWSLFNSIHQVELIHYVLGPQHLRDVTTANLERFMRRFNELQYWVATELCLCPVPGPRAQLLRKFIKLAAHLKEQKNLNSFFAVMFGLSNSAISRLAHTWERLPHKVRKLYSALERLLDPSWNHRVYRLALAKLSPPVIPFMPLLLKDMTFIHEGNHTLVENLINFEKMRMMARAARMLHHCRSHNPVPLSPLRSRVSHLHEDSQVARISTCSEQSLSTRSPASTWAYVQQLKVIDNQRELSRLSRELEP
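Read-out is the fluorescence drop as BODIPY-GDP leaves Rap1B (480 nm excitation, 540 nm emission), recorded every 5 minutes over 30 minutes. Reactions held 100 nM EPAC1, 250 nM Rap1B–BODIPY-GDP and 50 uM GDP, with 6.5 mM cAMP setting full activation.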
USP1 inh: USP1/UAF1 (human) deubiquitinase inhibition | recombinant USP1/UAF1, Ub-Rhodamine cleavage fluorescence | 0.23% of 390,000 active | O94782 | AID 743255 | Potency, µM (highest dose often 57.1 µM), inactives show at the highest dose activity change, negative = inhibition, usual class: inhibitors; further: on the % scale 0 is the no-effect control and ±100 the full control effect; nearly all actives have a fitted effect of over 60% in size
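1 nM enzyme complex + cpd, 15 min RT; start with Ub-Rho 150nM final; kinetic fluorescence ex 480/em 540, 6 reads q60 s. Buffer 50mM HEPES pH 7.8, 0.5mM EDTA, 0.1 mg/ml BSA, 1mM TCEP, 0.01% Tween-20.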
EPAC1 antag: blocks human EPAC1 exchange factor; 0.14% of 360,000 active; Potency, µM (titrated, usually from 115 µM), for the others: top-dose activity change, negative = inhibition, most hits filed as inhibitors; O95398; EPAC1 GEF assay, Rap1b-BODIPY-GDP exchange fluorescence;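 further: plate controls were vehicle for no effect and positive control for full effect; nearly all actives have a fitted effect of over 50% in size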
EPAC2 ag: agonists of human EPAC2 (RAPGEF4). Potency, µM (titrated, usually from 154 µM), without a hit: top-dose activation, actives largely listed as activators. EPAC2 activation, biochemical qHTS; response scale: 100% = 6.5 mM cAMP response. 0.079% of 360,000 active. Q8WZA2; further: nearly all actives have a fitted effect of over 50% in size
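qHTS, titration series. 100 nM EPAC2 / 250 nM Rap1B-BODIPY-GDP / 50 uM GDP; RT; ex 480/em 540 nm, 5-min reads to 30 min. Norm. to 6.5 mM cAMP = activation.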
EPAC2 antagonist: EPAC2 (human) antagonism; Potency, µM (series often up to 114 µM), for inactives: at the highest dose activity, negative = inhibition, hits mostly inhibitors; EPAC2 GEF exchange of Rap1B-BODIPY-GDP, fluorescence; Q8WZA2; 0.18% of 360,000 active; further: on the % scale 0 is the no-effect control and ±100 the full control effect; nearly all actives have a fitted effect of over 45% in size
Numbers without * were called inactive; ? = inconclusive; · = no result shown. The call rests on the fitted dose curve; in most records, active means well fitted curve in the direction sought with a large enough effect; inconclusive means small, poorly fitted or top-dose-only effect, or another doubt; inactive means no such curve, though single readings can be large; an effect the other way counts as inactive or inconclusive. Potency means the concentration at half of the fitted maximal effect.

SMILES	EPAC1 ag	USP1 inh	EPAC1 antag	EPAC2 ag	EPAC2 antagonist
CCOc1ccc(Br)cc1C1=NN(C(C)=O)C(c2ccc([N+](=O)[O-])s2)O1 (stereo not drawn)	4%	22µM*	-20%	17%	-13%
CCc1nc2c(OCc3ccc(C(F)(F)F)cc3)cccn2c1N(C)C(=O)c1ccc(OC)cc1	-4%	·	-20%	1%	18µM*
CC(=O)c1ccc(Nc2cc(C)nc3c(C)cc(C)cc23)cc1	6%	-15%	1%	25%	-19%
COc1ccc(C(C[N+](=O)[O-])c2c(C)[nH]n(-c3ccccc3)c2=O)cc1 (stereo not drawn)	19%	?	-5%	-1%	7%
O=C(NCc1ccccn1)Nc1ccccc1C(F)(F)F	8%	-4%	-23%	8%	3%
CCOc1ccc(/C=C2\SC(=S)N(C)C2=O)cc1OC	6%	-21%	31%	-1%	4%
Cc1cccc(NC(=O)CCc2ccccc2)c1C	4%	0%	5%	1%	-4%
Cc1nc(C)c(-c2csc(Nc3ccc(C(=O)O)c(O)c3)n2)s1	19%	-5%	?	-1%	10µM*
Cc1cccc(C)c1NC(=O)COC(=O)/C=C/c1ccc(S(=O)(=O)N2CCOCC2)cc1	-7%	-2%	-19%	-9%	-5%
COc1cc(C)c(Cl)cc1S(=O)(=O)NCCc1c(C)[nH]c2ccccc12	·	-23%	·	·	·
N#C/C(=C/c1cccn1-c1cccc(C(=O)O)c1)c1ccc(Cl)cc1	-9%	-16%	-12%	-2%	40µM*
COc1ccc(/C=C2\SC(=S)NC2=O)cc1OS(=O)(=O)c1ccc(NC(C)=O)cc1	-7%	-19%	?	-6%	50µM*
CC(C)c1ccc[n+](-c2nc([O-])sc2C=O)c1	2%	-13%	-9%	5%	1%
Cc1ccc(C(=O)NNc2cc(N3CCCC3)nc(N3CCCC3)n2)cc1	0%	14µM*	0%	9%	-1%
CCOC(=O)c1c(C)sc(-c2c(-c3cccc(Cl)c3)[nH]c3c2c(=O)n(C)c(=O)n3C)c1O	·	16µM*	·	·	·
COc1ccc(-c2noc(N3CCC(C(=O)Nc4ccccc4Cl)CC3)n2)cc1	-17%	-7%	-8%	4%	9%
O=C1C(=O)c2ccccc2C(O)=C1CCCCl	0%	20µM*	-13%	-4%	3%
Cn1nc(-c2ccccn2)nc2c(=O)n(C)c(=O)nc1-2	-5%	0.032µM*	?	?	?
COc1ccc(NC(=O)C2(C)Cc3c(-c4ccc5c(c4)OCO5)ccnc3O2)cn1 (stereo not drawn)	18%	·	-6%	13%	14%
CCSc1nc2ccccc2c(=O)n1C1CCOC(C)(C)C1 (stereo not drawn)	3%	-25%	-11%	19%	40µM*
NS(=O)(=O)c1ccc(N/N=C/c2ccccc2C(=O)O)c([N+](=O)[O-])c1	4%	-17%	?	6%	-6%
Cc1cccn2c(=O)nc(SCC(=O)Nc3ccc4c(c3)OCCO4)nc12	-1%	-1%	-21%	6%	-3%
C#CCOCCOCCOCCNc1nc(N2CCN(C(=O)CCCCCCCCCCNC(=O)[C@H](CO)n3cc(CCCSC)nn3)CC2)nc(N2CCN(C(=O)CCCCCCCCCCNC(=O)[C@H](CCCCN)n3cc(CCO)nn3)CC2)n1	-8%	-20%	-24%	?	?
O=C(CSc1nnc(-c2cccs2)n1Cc1ccco1)Nc1ccc2c(c1)OCO2	-8%	-14%	-6%	7.9µM*	6%
Oc1ccc2ccccc2c1-c1sc(Nc2ccccc2)n[n+]1-c1ccc(F)cc1	-79%	265%	?	-336%	50µM*
SMILES	EPAC1 ag	USP1 inh	EPAC1 antag	EPAC2 ag	EPAC2 antagonist
O=C(N/N=C/c1cc(Cl)cc(Cl)c1O)c1ccncc1	0%	32µM*	14%	?	23%
COc1cccc(-c2nc(SCC(=O)Nc3nc(-c4ccccc4)c(C)s3)[nH]c(=O)c2C#N)c1	2%	-17%	?	-2%	25µM*
CN(C)c1ccc(/C=C2\SC(=S)N(Nc3ncc(C(F)(F)F)cc3Cl)C2=O)cc1	112µM*	25µM*	35%	112µM*	66%
O=c1[nH]c(Nc2ccc(F)cc2)cc2ccccc12	0%	13µM*	?	19%	?
O=C(NCc1ccccc1Cl)c1cnc(N2CCCCC2)c2ccccc12	·	-44%	·	·	·
COc1ccc(NC(=O)c2c(-c3ccccc3)c(-c3ccccc3)nn(C)c2=O)c(OC)c1	·	-1%	·	·	·
Oc1c(Br)cc(Br)cc1CNc1cccc2cccnc12	15%	?	-26%	2%	11µM*
CCN(CC)c1nc2ccccc2nc1C(C#N)C(=O)NCCc1ccccc1 (stereo not drawn)	14%	150%	-8%	-133%	32µM*
CCOC(=O)C1Nc2ccc(C(=O)O)cc2C2C=CCC12 (stereo not drawn)	20%	18µM*	6%	9%	1%
COc1ccc(NC(=O)CN(C)S(=O)(=O)c2ccc(Cl)cc2)cn1	15%	-12%	-27%	-2%	-16%
CCOc1cccc(CNCCO)c1OCc1ccc(Cl)cc1Cl	1%	-17%	-13%	-1%	-7%
CC(C)CCn1c(Oc2ccccc2Cl)nc2c1c(=O)n(C)c(=O)n2C	1%	-14%	-12%	0%	32µM*
O=S(=O)(c1ccc(N=C2NN=C(c3cc(F)ccc3F)CS2)cc1)N1CCOCC1	3%	?	-6%	4%	2%
CCCSc1nc(C)cc(C)c1S(=O)(=O)c1ccccc1C	-4%	-5%	?	0%	10µM*
O=C(COC(=O)/C=C/c1cccs1)Nc1ccc(F)cc1	-5%	-23%	-1%	0%	12%
Cc1nn(-c2ccccc2)c(N2CCCC2)c1/C=C1\N=C(c2ccc(F)cc2)OC1=O	2%	-20%	-1%	?	28%
O=S(=O)(O)c1ccc(NN=Cc2ccccc2O)cc1	-6%	3%	-11%	-9%	22µM*
CC1CC1c1ccc(/C=C(\C#N)C(=O)Nc2cc(Cl)ccc2Cl)o1 (stereo not drawn)	89µM*	?	77%	3%	21%
O=C1S/C(=C/c2ccc(N3CCOCC3)o2)C(=O)N1Cc1c(F)cccc1Cl	-7%	?	10%	18%	30%
CCc1nc2c(OCc3ccc(OC)cc3)cccn2c1N(C)C(=O)c1ccc(OC)cc1	4%	·	7%	16%	?
COc1ccc(CN(C(=O)Cn2nnc(-c3ccc(C)o3)n2)C(C(=O)NCC2CCCO2)c2ccco2)cc1 (stereo not drawn)	-7%	-12%	2%	-10%	13%

Bioassay records deposited in PubChem by National Center for Advancing Translational Sciences (NCATS).
